Here are results for eight compounds from PubChem BioAssay (Tox21).

Assay [1] can be described thus: qHTS assay to identify aromatase inhibitors - cell viability counter screen (AID 743084).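 Further: cells stimulated with testosterone during compound exposure; nearly all actives have a fitted effect of over 55% in size.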 Further: potency means the concentration at half of the fitted maximal effect.
The target in assay [2] is Aryl hydrocarbon receptor (Homo sapiens) (UniProt P35869). Briefly: qHTS assay to identify small molecule that activate the aryl hydrocarbon receptor (AhR) signaling pathway (AID 743085). Further: nearly all actives have a fitted effect of over 15% in size. Further: potency means the concentration at half of the fitted maximal effect.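 On activation: HG2L7.5c1 human HepG2 liver cells with stably integrated DRE-driven firefly reporter; series mostly up to about 70 µM.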 The gist of the method:
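Luminescence (ONE-Glo) from a dioxin-responsive-element luciferase reporter in HG2L7.5c1 HepG2 cells after 24 hr compound exposure at 37C; viability measured by CellTiter-Fluor fluorescence beforehand.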

Assay [3] in a line: qHTS assay to identify small molecule that activate the aryl hydrocarbon receptor (AhR) signaling pathway - cell viability counter screen (AID 743086).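 Further: HepG2 liver cells carrying the AhR DRE luciferase reporter; series mostly up to about 70 µM; nearly all actives have a fitted effect of over 45% in size.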 Put shortly:
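HepG2-AhR-luc (HG2L7.5c1) cells, 4000/well, were preincubated 5 h at 37C, exposed to compound in qHTS format for 24 hr at 37C, then given CellTiter-Fluor for 30 min; viability was read as fluorescence in the reporter wells.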

Assay [4] deals with Peroxisome proliferator-activated receptor gamma (Homo sapiens) (UniProt P37231). Briefly: qHTS assay to identify small molecule agonists of the peroxisome proliferator-activated receptor gamma (PPARg) signaling pathway (AID 743094; active means well fitted activation curve with a large enough effect in the signal ratio in the repeat runs, not every such curve was filed as active; the % refers to the signal ratio). Put shortly: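 Following 5 h plating at 37C, PPARg-bla HEK293H cells receive compound or DMSO for 17 h; fluorescence intensity is recorded after LiveBLAzer B/G loading for 1 h at room temperature.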

Assay [5] shares this target. Description: qHTS assay to identify small molecule antagonists of the peroxisome proliferator-activated receptor gamma (PPARg) signaling pathway (AID 743191; calls by dose curve; further: nearly all actives have a fitted effect of over 30% in size; further: potency means the concentration at half of the fitted maximal effect). The gist of the method:
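GeneBLAzer PPARg UAS-bla HEK293H cells carrying a UAS-driven beta-lactamase reporter were plated at 3000 cells/well, preincubated 5 h at 37C, then given compound for 17 h at 37C; LiveBLAzer B/G FRET substrate was read after 1 h at room temperature.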

The nature of assay [6]: qHTS assay to identify small molecule antagonists of the peroxisome proliferator-activated receptor gamma (PPARg) signaling pathway - cell viability counter screen (AID 743194). Further: nearly all actives have a fitted effect of over 55% in size. The settings on record: Potency: co-treated with 50 nM rosiglitazone. The gist of the method:
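PPARg-UAS-bla HEK293H cells were plated, rested 5 h at 37 C, then treated with compounds plus rosiglitazone (50 nM final) for 17 h at 37 C; viability was then read by CellTiter-Glo luminescence after 30 min at room temperature.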

A short description of assay [7]: qHTS assay for small molecule agonists of the antioxidant response element (ARE) signaling pathway (AID 743202; active means well fitted activation curve with a large enough effect in the signal ratio in the repeat runs, not every such curve was filed as active; the % refers to the signal ratio). The gist of the method:
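Read-out: LiveBLAzer B/G FRET substrate fluorescence after 2 h at room temperature, following 16 h compound treatment at 37 C of HepG2 cells carrying an ARE-driven beta-lactamase reporter.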

A short description of assay [8]: qHTS assay for small molecule agonists of the antioxidant response element (ARE) signaling pathway - cell viability counter screen (AID 743203; calls by dose curve; further: nearly all actives have a fitted effect of over 55% in size). Put shortly:
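Compounds in DMSO were pinned onto ARE-bla HepG2 cells plated 5 hrs earlier at 2,000 cells/well. Sixteen hours later at 37C/5% CO2, CellTiter-Glo was added and luminescence measured after 30 min at room temperature.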

Assay [9] is described as follows: qHTS assay for small molecule activators of the heat shock response signaling pathway - cell viability counter screen (AID 743209). Further: nearly all actives have a fitted effect of over 50% in size. Put shortly:
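Counter screen for cytotoxicity in HeLa HSE-bla reporter cells. Treatment was 5 h at 37 C; viability was detected by luminescent ATP assay (CellTiter-Glo) in the same wells as the beta-lactamase read.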

The nature of assay [10]: qHTS assay for small molecule activators of the heat shock response signaling pathway (AID 743210; active means well fitted activation curve with a large enough effect in the signal ratio in the repeat runs, with a control signal flat, not every such curve was filed as active; the % refers to the signal ratio; further: series mostly up to about 63 µM). Put shortly:
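HSE-bla HeLa cells (beta-lactamase reporter under heat shock response elements) were exposed to compounds for 5 h at 37 C, then loaded with LiveBLAzer B/G FRET substrate for 2.5 h at room temperature before fluorescence reading.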

Assay [11] in a line: qHTS assay to identify small molecule agonists of the peroxisome proliferator-activated receptor delta (PPARd) signaling pathway - cell viability counter screen (AID 743211). Further: nearly all actives have a fitted effect of over 55% in size. Put shortly:
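Viability was measured as CellTiter-Glo luminescence (30 min, room temperature) in the same wells as the beta-lactamase readout. GeneBLAzer PPARd UAS-bla HEK293H cells received compound after 5 h plating and were incubated 17 h at 37 C.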

The target in assay [12] is Peroxisome proliferator-activated receptor delta (Homo sapiens) (UniProt Q03181). Briefly: qHTS assay to identify small molecule agonists of the peroxisome proliferator-activated receptor delta (PPARd) signaling pathway (AID 743212; calls by dose curve). The gist of the method:
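GeneBLAzer PPARd UAS-bla HEK293H cells (beta-lactamase reporter under UAS control), plated and rested 5 h at 37 C, then exposed to compounds in DMSO at 37 C; LiveBLAzer B/G FRET substrate added, 2 h room temperature, fluorescence read.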

Assay [13] can be described thus: qHTS assay to identify small molecule antagonists of the peroxisome proliferator-activated receptor delta (PPARd) signaling pathway - cell viability counter screen (AID 743213). Further: nearly all actives have a fitted effect of over 50% in size. The gist of the method:
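Agonist-stimulated (L165041, 300 nM final) HEK293H PPARd UAS-bla cells are exposed to compounds for 17 h at 37 C, and ATP-based luminescence (CellTiter-Glo) from the same wells reports cytotoxicity.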

For assay [14], the target named is Peroxisome proliferator-activated receptor delta (Homo sapiens) (UniProt Q03181). Briefly: qHTS assay to identify small molecule antagonists of the peroxisome proliferator-activated receptor delta (PPARd) signaling pathway (AID 743215; active means well fitted inhibition curve with a large enough effect in the signal ratio in the repeat runs, not every such curve was filed as active; the % refers to the signal ratio; further: series mostly up to about 62 µM). Put shortly: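 With L165041 present at 300 nM final, compounds were incubated 17 h at 37 C on PPARd UAS-bla HEK293H cells. A FRET-based beta-lactamase substrate was then applied for 2 h at room temperature and fluorescence intensity recorded.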

The target of assay [15] is Bile acid receptor (Homo sapiens) (UniProt Q96RI1). Briefly: qHTS assay to identify small molecule antagonists of the farnesoid-X-receptor (FXR) signaling pathway (AID 743217; active means well fitted inhibition curve with a large enough effect in the signal ratio in the repeat runs, not every such curve was filed as active; the % refers to the signal ratio). The gist of the method: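 In this cell-based antagonist screen, inhibition of CDCA-driven (50 uM final) UAS-beta-lactamase expression in HEK 293T cells was measured by FRET fluorescence following 16 h compound exposure at 37 °C.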

A short description of assay [16]: qHTS assay to identify small molecule agonists of the farnesoid-X-receptor (FXR) signaling pathway - cell viability counter screen (AID 743218). Further: nearly all actives have a fitted effect of over 45% in size. The gist of the method: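 After 16 h at 37 C with test compounds, FXR-bla HEK 293T cells were given LiveBLAzer B/G substrate for 2 h at RT and then CellTiter-Glo; luminescence was taken after 30 min.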
Assay [17] addresses Bile acid receptor (Homo sapiens) (UniProt Q96RI1). Briefly: qHTS assay to identify small molecule agonists of the farnesoid-X-receptor (FXR) signaling pathway (AID 743220; active means well fitted activation curve with a large enough effect in the signal ratio in the repeat runs, not every such curve was filed as active; the % refers to the signal ratio). Put shortly:
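Beta-lactamase reporter under UAS control in GeneBLAzer FXR HEK 293T cells (5000/well) measured with LiveBLAzer FRET substrate after 2 h at room temperature. Compound exposure lasted 16 h at 37C.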

Assay [18] can be described thus: qHTS assay to identify small molecule antagonists of the farnesoid-X-receptor (FXR) signaling pathway - cell viability counter screen (AID 743221; active means well fitted cell-killing curve with a large enough effect in the repeat runs, not every such curve was filed as active; further: nearly all actives have a fitted effect of over 50% in size). Put shortly:
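Cytotoxicity counter screen run in the FXR-bla reporter wells: HEK 293T cells exposed to compound with 50 uM (final) chenodeoxycholic acid for 16 h, 37 C, then viability measured by CellTiter-Glo luminescence after 30 min, room temperature.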

The target of assay [19] is Vitamin D3 receptor (Homo sapiens) (UniProt P11473). Briefly: qHTS assay to identify small molecule agonists of the vitamin D receptor (VDR) signaling pathway (AID 743222; calls by dose curve). The gist of the method:
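VDR-bla cells were seeded, left 4 h, treated with compounds in DMSO for 16 h, incubated 2 h at RT with B/G FRET substrate, and read for fluorescence.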

Each structure is given as a SMILES string. Results filed as inconclusive are left out. Activity calls are given as the source filed them. Unless noted, the call rests on the fitted dose curve; in most records, active means well fitted curve in the direction sought with a large enough effect in the repeat runs; inconclusive means weak or mixed curves; inactive means no such curve, though single readings can be large; an effect the other way counts as inactive or inconclusive.

Peroxisome proliferator-activated receptor gamma (Homo sapiens), sequence (P37231 whole entry, looked up): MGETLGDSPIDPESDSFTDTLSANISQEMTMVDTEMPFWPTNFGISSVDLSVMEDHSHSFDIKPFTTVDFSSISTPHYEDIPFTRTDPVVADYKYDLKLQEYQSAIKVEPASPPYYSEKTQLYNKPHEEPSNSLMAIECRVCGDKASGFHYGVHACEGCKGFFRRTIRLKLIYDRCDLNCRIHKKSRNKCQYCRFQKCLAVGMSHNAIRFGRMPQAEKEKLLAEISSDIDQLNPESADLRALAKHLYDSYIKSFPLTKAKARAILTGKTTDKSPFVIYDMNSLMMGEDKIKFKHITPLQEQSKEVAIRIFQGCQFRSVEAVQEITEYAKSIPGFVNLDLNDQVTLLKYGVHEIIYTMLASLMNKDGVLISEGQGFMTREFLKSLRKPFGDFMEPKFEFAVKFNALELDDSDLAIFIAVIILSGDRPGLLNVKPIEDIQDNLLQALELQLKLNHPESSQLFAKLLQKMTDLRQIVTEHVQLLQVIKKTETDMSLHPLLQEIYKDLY
Vitamin D3 receptor (Homo sapiens), sequence (P11473 whole entry, looked up): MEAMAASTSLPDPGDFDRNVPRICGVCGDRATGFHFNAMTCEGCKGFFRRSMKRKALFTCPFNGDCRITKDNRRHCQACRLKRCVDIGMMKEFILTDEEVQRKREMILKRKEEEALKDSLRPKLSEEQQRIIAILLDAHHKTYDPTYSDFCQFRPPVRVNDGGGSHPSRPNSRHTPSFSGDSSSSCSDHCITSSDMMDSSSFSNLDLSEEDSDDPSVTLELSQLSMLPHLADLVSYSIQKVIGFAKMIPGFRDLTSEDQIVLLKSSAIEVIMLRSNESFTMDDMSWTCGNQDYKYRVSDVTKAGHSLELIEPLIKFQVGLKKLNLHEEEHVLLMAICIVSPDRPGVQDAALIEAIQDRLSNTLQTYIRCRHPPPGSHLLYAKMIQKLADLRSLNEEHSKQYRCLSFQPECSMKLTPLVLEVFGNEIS
Bile acid receptor (Homo sapiens), sequence (Q96RI1 whole entry, looked up): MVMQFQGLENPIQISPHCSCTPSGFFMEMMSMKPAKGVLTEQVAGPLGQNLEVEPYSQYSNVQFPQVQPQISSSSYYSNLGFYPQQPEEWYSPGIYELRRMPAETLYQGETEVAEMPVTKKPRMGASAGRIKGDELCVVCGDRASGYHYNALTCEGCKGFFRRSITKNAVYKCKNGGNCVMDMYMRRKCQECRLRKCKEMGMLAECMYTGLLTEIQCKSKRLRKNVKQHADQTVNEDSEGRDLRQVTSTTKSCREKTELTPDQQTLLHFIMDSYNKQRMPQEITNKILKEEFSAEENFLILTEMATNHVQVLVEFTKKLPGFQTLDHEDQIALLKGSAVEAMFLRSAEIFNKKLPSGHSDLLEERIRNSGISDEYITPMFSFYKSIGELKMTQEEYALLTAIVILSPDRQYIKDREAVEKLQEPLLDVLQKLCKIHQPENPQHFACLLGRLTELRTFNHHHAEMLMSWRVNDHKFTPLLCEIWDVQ
Aryl hydrocarbon receptor (Homo sapiens), sequence (P35869 whole entry, looked up): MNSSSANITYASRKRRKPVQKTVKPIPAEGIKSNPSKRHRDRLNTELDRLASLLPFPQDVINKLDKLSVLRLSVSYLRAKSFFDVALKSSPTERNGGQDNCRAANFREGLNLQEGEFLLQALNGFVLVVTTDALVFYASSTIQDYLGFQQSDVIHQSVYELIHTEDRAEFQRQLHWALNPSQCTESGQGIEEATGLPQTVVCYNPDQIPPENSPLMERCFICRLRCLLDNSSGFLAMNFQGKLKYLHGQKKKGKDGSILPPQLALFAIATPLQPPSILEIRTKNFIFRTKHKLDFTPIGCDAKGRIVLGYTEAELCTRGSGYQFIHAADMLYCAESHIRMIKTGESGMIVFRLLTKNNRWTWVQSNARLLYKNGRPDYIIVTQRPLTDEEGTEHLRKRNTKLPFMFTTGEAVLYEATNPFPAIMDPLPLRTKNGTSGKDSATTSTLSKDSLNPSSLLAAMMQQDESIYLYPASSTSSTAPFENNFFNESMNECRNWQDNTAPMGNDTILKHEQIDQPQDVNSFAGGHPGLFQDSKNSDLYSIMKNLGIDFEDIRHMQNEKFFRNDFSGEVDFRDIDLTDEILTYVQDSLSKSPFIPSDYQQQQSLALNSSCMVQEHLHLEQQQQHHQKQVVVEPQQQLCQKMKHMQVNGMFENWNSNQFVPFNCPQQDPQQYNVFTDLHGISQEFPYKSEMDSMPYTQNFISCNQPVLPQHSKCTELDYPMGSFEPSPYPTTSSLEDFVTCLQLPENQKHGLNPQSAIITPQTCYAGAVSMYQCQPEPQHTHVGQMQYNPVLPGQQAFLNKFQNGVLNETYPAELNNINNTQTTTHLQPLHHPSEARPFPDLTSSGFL
Peroxisome proliferator-activated receptor delta (Homo sapiens), sequence (Q03181 whole entry, looked up): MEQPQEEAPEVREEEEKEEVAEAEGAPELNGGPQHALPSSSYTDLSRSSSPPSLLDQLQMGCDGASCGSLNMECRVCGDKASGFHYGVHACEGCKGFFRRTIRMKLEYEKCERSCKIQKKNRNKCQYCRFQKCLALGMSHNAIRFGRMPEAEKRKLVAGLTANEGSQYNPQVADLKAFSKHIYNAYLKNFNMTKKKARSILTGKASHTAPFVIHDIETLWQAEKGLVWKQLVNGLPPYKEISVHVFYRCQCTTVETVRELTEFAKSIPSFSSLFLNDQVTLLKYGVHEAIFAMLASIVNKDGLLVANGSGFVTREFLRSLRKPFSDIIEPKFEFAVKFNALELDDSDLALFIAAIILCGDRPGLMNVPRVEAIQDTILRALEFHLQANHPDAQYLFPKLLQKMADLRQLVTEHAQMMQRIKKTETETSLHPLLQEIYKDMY

On to `ClCCCCBr`, for which the Potency entry in assay [1], in assay [2], in [3], in assay [4], in [5] and in assay [6] was “inactive” in each case. The Potency result in [7], in assay [8], in assay [9], in [11], in [13] and in [14] was “inactive” in each case. The Potency entry in assay [15], in [16] and in [18] was “inactive” each time. In addition, the outcome in assay [10], in [12], in [17] and in [19] was inactive.
Consider `O=[N+]([O-])C(Br)(CO)CO`, for which the Potency in [1] was 61.1 µM (active). The Potency result in assay [2], in assay [3], in assay [4], in assay [5], in assay [6] and in assay [8] was “inactive” in each case. Also, the Potency entry in assay [9], in assay [11], in assay [13], in [14], in assay [15] and in assay [18] was “inactive” each time. Moreover, the result in [10], in [12] and in [17] was inactive.
In the case of `O=C1C(Cl)C(CCl)CN1c1cccc(C(F)(F)F)c1` (stereo unspecified), the Potency result in assay [1], in assay [3], in assay [4], in [6], in assay [8] and in [9] was “inactive” each time. For the same compound, the Potency entry in assay [11], in assay [13], in assay [14], in assay [16] and in [18] was “inactive” each time. Moreover, the Potency in assay [2] was 48.6 µM (active); in assay [5] it was 21.9 µM (active). Also, the result in assay [10], in assay [12] and in [19] was inactive.
With `Cc1ccccc1CCl`, the Potency result in [1], in assay [2], in assay [3], in assay [4], in assay [5] and in [6] was “inactive” throughout. Besides, the Potency result in assay [8], in assay [9], in assay [11], in [13], in [14] and in [16] was “inactive” in each case. Moreover, in assay [18], the Potency entry was “inactive”. The result in assay [10], in assay [12] and in assay [19] was inactive.
`NC(=O)C(Cl)(Cl)Cl`: the Potency entry in assay [1], in assay [2], in assay [3], in [4], in [5] and in assay [6] was “inactive” throughout. Further, the Potency entry in [8], in assay [9], in [11], in [13], in assay [14] and in assay [15] was “inactive” throughout. Moreover, in [18], the Potency entry is “inactive”. The call in assay [10], in [12], in assay [17] and in [19] was inactive.
With `Cc1c(F)c(F)c(COC(=O)C2C(/C=C(\Cl)C(F)(F)F)C2(C)C)c(F)c1F` (stereo unspecified), the Potency result in assay [1], in assay [2], in assay [3], in assay [4], in assay [5] and in [6] was “inactive” in each case. Moreover, the Potency result in [8], in [9], in [11], in assay [14], in assay [16] and in [18] was “inactive” throughout. For the same compound, the compound was classed as inactive in assay [10], in assay [17] and in assay [19].
Take `C=CC(=O)OC(C)(C)C`: the Potency entry in [1], in assay [2], in assay [3], in assay [4], in [5] and in assay [6] was “inactive” throughout. Also, the Potency entry in assay [7], in [8], in assay [9], in assay [11], in assay [13] and in assay [14] was “inactive” throughout. Moreover, in assay [18], the Potency entry was “inactive”. Moreover, the outcome in assay [10], in assay [12] and in [19] was inactive.
As to `CCC(Cl)CCl` (stereo unspecified), the Potency entry in [1], in assay [2], in [3], in assay [4], in assay [5] and in assay [6] was “inactive” each time. Further, the Potency result in assay [7], in [8], in assay [9], in assay [11], in [14] and in assay [16] was “inactive” throughout. The Potency entry in [18] was “inactive”. The compound was classed as inactive in assay [10], in assay [12] and in assay [19].
